# Only a selection was taken, and hits are over-represented in it overall.
# BRCT PPI red = inhibitors of human BRCA1 BRCT-phosphoprotein interaction (red fluorophore); AID 892; BRCT-phosphopeptide binding, red fluorescence polarization; P38398; Potency, µM (titrated, usually from 76.9 µM), inactives show at the top dose activity change, negative = inhibition, usual class: inhibitors; actives 0.03% (n = 75,000); further: on the % scale 0 is the no-effect control and ±100 the full control effect
#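 Rhodamine-labelled pBACH1 10-mer (100 nM) bound to BRCT domain (100 nM) at pH 7.3; compounds incubated 12 min room temperature, polarization read. Free peptide defines full inhibition; unlabelled decapeptide titrated as control.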
# 15-hLO-2 inh = inhibitors of human 15-lipoxygenase 2 (ALOX15B). Potency, µM (series often up to 57.1 µM), inactives show top-dose activity change, negative = inhibition, usual class: inhibitors. purified 15hLO-2, xylenol orange hydroperoxide absorbance. AID 881. actives 0.56% (n = 110,000); further: potency means the concentration at half of the fitted maximal effect; on the % scale 0 is the no-effect control and ±100 the full control effect; nearly all actives have a fitted effect of over 60% in size
#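 Read-out: hydroperoxide product oxidises ferrous iron, measured as xylenol orange complex via the 573-to-405 nm absorbance ratio after 30 min. Reaction: 50 nM enzyme, 15 min compound preincubation, 45 uM arachidonic acid, 90 min RT, Hepes pH 7.5 with Triton X-100.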
# YjeE inh = inhibitors of E. coli YjeE (TsaE); purified YjeE enzyme, qHTS inhibition assay; actives 0.05% (n = 71,000); AID 605; P0AF67; Potency, µM
#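 Fluorescence polarization of a BODIPY Texas Red–ADP probe (2 uM) bound to purified YjeE (10 uM) was read after 15 min room-temperature incubation with compounds. Loss of polarization marks inhibitors; ADP serves as titrated control.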
# Pol III holo inh = blocks replication by bacterial DNA polymerase III holoenzyme; AID 603; actives 0.25% (n = 71,000); Potency, µM (titrated, usually from 57.1 µM), for the others: at the top dose activity change, negative = inhibition; reconstituted DNA polymerase III holoenzyme replication, biochemical; further: potency means the concentration at half of the fitted maximal effect; on the % scale 0 is the no-effect control and ±100 the full control effect
#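 Reconstituted *E. coli* holoenzyme (0.35 nM Pol III, 1 nM beta, 154 nM SSB, 2 nM primase) was preincubated with compound for 15 min at RT. Synthesis on 1.4 nM ssM13Gori ran 35 min, then was stopped with PicoGreen/EDTA and read as dsDNA fluorescence.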
# BRCT PPI green = blocks human BRCA1 BRCT binding to phosphopeptide, green readout; BRCA1 BRCT-phosphopeptide binding, green fluorescence polarization; AID 875; actives 0.05% (n = 75,000); Potency, µM (doses to about 76.9 µM), for inactives: at the highest dose activity change, negative = inhibition, actives largely listed as inhibitors; P38398;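 further: potency means the concentration at half of the fitted maximal effect; plate controls were peptide without protein for full effect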
#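 Fluorescence polarization: His-tagged BRCT (~35 kDa BRCA1 C-terminus, 250 nM) bound to 100 nM fluorescein-labeled phosphorylated 10-aa BACH1 peptide, pH 7.3 phosphate buffer with DTT and Tween 20. Compounds incubated 12 min at room temperature; inhibition read as lowered polarization.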
# ALOX15 inhib = 15-hLO (ALOX15) enzyme inhibition | P16050 | purified 15hLO-1, xylenol orange hydroperoxide absorbance | Potency, µM (top dose mostly 57.1 µM), for inactives: at the top dose activity change, negative = inhibition, most hits filed as inhibitors | actives 1.4% (n = 74,000) | AID 887; further: potency means the concentration at half of the fitted maximal effect; on the % scale 0 is the no-effect control and ±100 the full control effect; nearly all actives have a fitted effect of over 55% in size
#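 Hydroperoxide formed from arachidonic acid (50 uM) by purified human 15hLO-1 (40 nM) oxidizes ferrous iron, and the ferric-xylenol orange complex is read at 573 versus 405 nm. Compounds were preincubated 15 min; reaction ran 6 min at room temperature.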
# Starred values were filed as active, the others as inactive; i = inactive; ? = inconclusive; · = not tested or not shown; ! = repeats disagree; [ ] = dose if it differs, or a comment. The call rests on the fitted dose curve; in most records, active means well fitted curve in the direction sought with a large enough effect; inconclusive means small, poorly fitted or top-dose-only effect, or another doubt; inactive means no such curve, though single readings can be large; an effect the other way counts as inactive or inconclusive.
SMILES,BRCT PPI red,15-hLO-2 inh,YjeE inh,Pol III holo inh,BRCT PPI green,ALOX15 inhib
Cc1ccc(C(=O)NC(=S)Nc2ccc(Oc3ccc(Cl)cc3)cc2)cc1,·,13µM*,·,·,·,·
Cn1c(NC(=O)c2ccccc2C(F)(F)F)cc(=O)n(C)c1=O,-2%,-1%,i,-5%,-1%,8%
CC(C)CC(C(=O)Nc1oc(-c2ccco2)c(-c2ccco2)c1C#N)N1C(=O)c2ccccc2C1=O (stereo not drawn),-10%,?,i,1%,-1%,25µM*
Cc1ccc(C)c(S(=O)(=O)C(C#N)c2nc3ccccc3nc2N2CCCC2)c1 (stereo not drawn),-1%,-29%,i,-9%,6%,13µM*
Cc1c(Cl)cccc1NC(=O)c1cc(-c2ccc(O)cc2)on1,1%,·,i,3%,-1%,-16%
COc1ccccc1N1C(=O)c2ccccc2NC1c1ccncc1 (stereo not drawn),-1%,-1%,i,-4%,0%,20µM*
COc1ccccc1CNc1ccnc(-c2ccccc2OC)n1,0%,?,i,-2%,-1%,13µM*
COc1ccc(OC)c(C2CC(=O)N3CN(c4cccc(Cl)c4C)CSC3=C2C#N)c1 (stereo not drawn),-1%,10µM*,i,0%,-3%,?
CC(CCc1nc2ccccc2s1)(c1ccc(O)cc1)c1ccc(O)cc1,0%[15.4 µM],?,i,-13%[11.4 µM],0%[15.4 µM],-25%[11.4 µM]
N#C/C(=C\c1ccc(N2CCOCC2)o1)c1ccccc1,·,10µM*,·,·,·,·
O=C(C1CCCN1S(=O)(=O)c1cccc2cccnc12)N1CCc2ccccc21 (stereo not drawn),0%,-5%,i,-2%,0%,-2%
CCOC(=O)C1=C(C)NC(=O)NC1c1ccc(OC(C)C(=O)O)c(OC)c1 (stereo not drawn),-8%,2%,i,-8%,0%,25µM*
N#CC1=C(N)OC2=C(C(=O)CCC2)C12CCN(C(=O)OCc1ccccc1)CC2,-1%,-4%,i,-1%,2%,25µM*
CCn1c(SCC(=O)c2ccc(O)c(O)c2)nnc1-c1ccccc1OC,1%,-14%,i,?,-3%,16µM*
Cc1ccc(-c2nc3cnccn3c2Nc2ccc3c(c2)OCO3)cc1,·,1%,·,·,·,·
COc1ccc(-c2oc3ccccc3c(=O)c2O)cc1,2%,?,·,·,-2%,1%[25.6 µM]
O=[N+]([O-])c1ccc(NNC(=S)Nc2ccccc2)cc1,·,4µM*,·,·,·,·
Nc1ccc(N2CCCCCC2)cc1,-7%,13µM*,i,-5%,-3%,3.2µM*
N#C/C(=C\N1CCOCC1)c1ccccc1,·,-5%,·,·,·,·
CCNc1oc(-c2cccc3ccccc23)nc1C#N,0%,-11%,i,?,-3%,·
CN(C)S(=O)(=O)c1cccc(-c2nnc(SCc3cc(Cl)cc4c3OCOC4)n2N)c1,-2%,-22%,i,-6%,1%,13µM*
COc1cccc2c1C(=O)c1c(O)c3c(c(O)c1C2=O)C[C@@](O)(C(=O)CO)C[C@H]3O[C@H]1C[C@@H](N)[C@H](O)[C@@H](C)O1.[W],-11%[15.4 µM],-4%[11.4 µM],i,?,9%[15.4 µM],0%[11.4 µM]
O=C(O)CCc1ccc(-c2ccccc2)n1CC(=O)O,1%,7%[2.29 µM],i,-5%,0%,-14%
O=C(OCc1nnc(-c2ccc(Cl)cc2)o1)c1ccc(=O)n(Cc2ccccc2)n1,3%,-5%,i,-2%,5%,20µM*
COCC(=O)Nc1cccc(Br)c1,-2%,2%,i,5%,-3%,-1%
SMILES,BRCT PPI red,15-hLO-2 inh,YjeE inh,Pol III holo inh,BRCT PPI green,ALOX15 inhib
CC(=O)Nc1ccc(NC(C)=O)s1,-1%,-1%,i,-6%,-4%,20µM*
O=C(O)[C@@H](c1ccccc1)N1Cc2ccccc2C1=O,-4%,-21%,i,-4%,-2%,7.9µM*
O=C(C1CCCN1S(=O)(=O)c1cccc2cccnc12)N1CCc2ccccc2C1 (stereo not drawn),-2%,1%,i,0%,0%,25µM*
c1ccc(-c2ccc(-c3ccc(C4=NCCN4)cc3)o2)cc1,0%[15.4 µM],4%[11.4 µM],i,-9%[11.4 µM],0%[15.4 µM],-6%[11.4 µM]
CCCC(=O)NC(=S)Nc1ccc(NC(=O)c2cccs2)cc1,·,-8%,·,·,·,·
N#C/C(=C/c1ccc(N2CCOCC2)o1)c1ccc(Br)cc1,·,10µM*,·,·,·,·
